# Sampled rows, rich in hits. Any-hit rate of the full collection: about 6.2%.
# RORg inh – inhibitors of mouse ROR gamma transcriptional activity. Drosophila S2 Gal4-RORgamma UAS-luciferase reporter, 20 h. Potency, µM (titrated, usually from 53.6 µM), for inactives: at the top dose activity change, negative = inhibition, most hits filed as inhibitors. 310,000 tested, 5.4% active. P51450; further: nearly all actives have a fitted effect of over 60% in size
# Target sequence (P51450 whole entry, looked up, the tested form may be a part): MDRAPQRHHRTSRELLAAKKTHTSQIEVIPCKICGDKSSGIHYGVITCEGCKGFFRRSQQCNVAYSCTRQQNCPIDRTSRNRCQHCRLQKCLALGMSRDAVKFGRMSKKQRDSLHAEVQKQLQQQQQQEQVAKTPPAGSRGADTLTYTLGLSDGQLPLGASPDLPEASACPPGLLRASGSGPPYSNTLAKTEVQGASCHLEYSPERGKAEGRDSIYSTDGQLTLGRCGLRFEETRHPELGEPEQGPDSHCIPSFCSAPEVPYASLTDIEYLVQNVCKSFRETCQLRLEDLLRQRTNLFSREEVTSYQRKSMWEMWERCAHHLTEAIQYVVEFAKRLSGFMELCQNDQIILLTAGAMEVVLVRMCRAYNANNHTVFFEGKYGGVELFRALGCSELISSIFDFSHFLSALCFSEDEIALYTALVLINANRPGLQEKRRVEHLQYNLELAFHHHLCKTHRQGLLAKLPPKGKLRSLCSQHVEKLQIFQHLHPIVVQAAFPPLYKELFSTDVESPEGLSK
#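 Drosophila S2 cells stably expressing Gal4-DBD/mouse RORγ fusion under metallothionein promoter plus UAS-luciferase; compound 1 h, then 700 uM CuSO4 induction for 20 h at ambient temperature; inhibition read as reduced luminescence.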
# Gal4-VP16 FLuc – inhibits Gal4-VP16 luciferase reporter, ROR gamma counter-screen; Drosophila S2 Gal4-VP16 UAS-luciferase, luminescence, 20 h; Potency, µM (doses to about 53.6 µM), for inactives: at the top dose activity, negative = inhibition, usual class: inhibitors; 310,000 tested, 3.5% active;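 further: Gal4-VP16 expression switched on by copper sulfate through the metallothionein promoter; nearly all actives have a fitted effect of over 50% in size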
# Luc counter – counter-screen: inhibitors of Kinase-Glo firefly luciferase. Q27757. Kinase-Glo luciferase, ATP luminescence, 8 min. Potency, µM (series often up to 38.3 µM), inactives show at the top dose activity change, negative = inhibition, most hits filed as inhibitors. 200,000 tested, 0.28% active. AID 1379; further: nearly all actives have a fitted effect of over 60% in size
#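 Substrate mix (final 50 mM imidazole pH 7.2, 50 mM KCl, 7 mM MgCl2, 10 uM ATP, 0.01% Tween 20, 0.05% BSA) plus pin-tool compound, then Kinase-Glo detection mix; 8 min ambient, luminescence read.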
# Starred values were filed as active, the others as inactive; ? = inconclusive; · = no result shown; ! = a repeat was not active; [ ] = another dose, or the depositor's remark. The call rests on the fitted dose curve; in most records, active means well fitted curve in the direction sought with a large enough effect; inconclusive means small, poorly fitted or top-dose-only effect, or another doubt; inactive means no such curve, though single readings can be large; an effect the other way counts as inactive or inconclusive. On the % scale 0 is the no-effect control and ±100 the full control effect; potency means the concentration at half of the fitted maximal effect.
SMILES,RORg inh,Gal4-VP16 FLuc,Luc counter
C=CCN1c2ccccc2[C@]23C[C@@H](C(=O)OC)N(S(=O)(=O)c4ccc(C)cc4)C2=NC(C(=O)OC)=C(C(=O)OC)[C@H]13,·,·,-12%[7.66 µM]
CCOC(=O)c1sc(N2N=C(C)/C(=C\c3ccc(OCC(=O)OC)cc3)C2=O)nc1C,8.9µM*,?,1%
N/C(=N\OC(=O)c1cccc(Br)c1)c1ccccn1,10µM*,18µM*,·
CCCCSc1nc(C)cc(SCC(=O)N/N=C/c2cccc(OC)c2O)n1,0.28µM*,1µM*,-2%
Cc1c(C(=O)O)c(O)cc2c1C(=O)c1c(O)c([C@H]3O[C@H](CO)[C@@H](O)[C@H](O)[C@H]3O)c(O)c(O)c1C2=O,?,?,13µM*!
CN1C(=O)C(CC(=O)O)S/C1=N\N=C\c1ccc(O)cc1O (stereo not given),?,20µM*,·
COc1ccc(CCNC(=O)CCCn2ncn3c(cc4occc43)c2=O)c(OC)c1,6%,-3%,·
C=CCNC(=S)NCc1ccccc1,16%,-12%,·
O=C1CCCC=C1[C@@H](O)CCOCc1ccccc1,25%[10 µM],-6%[10 µM],·
CC1(C)Cc2ccccc2C(/C(C#N)=N/O)=N1,?,-7%,2%
COCCNC(=S)N/N=C(\C)c1ccc(O)cc1,22µM*,?,0%
CN1C(=O)/C(=C/c2ccc(OCc3ccccc3F)cc2)NC1=S,?,-1%,·
Nn1c(Nc2ccccc2)nc2sc3c(c2c1=O)CCCC3,?,5%,-3%
Cc1cccc(C(=O)NC2=NCCS2)c1,11µM*,-29%,-20%
O=C(N/N=C/c1ccccc1C(=O)O)c1cccc(S(=O)(=O)Nc2cc(Cl)ccc2Cl)c1,-5%,3%,·
CCC(NS(=O)(=O)c1cn(C)nc1C)c1ccccc1 (stereo not given),-2%,-18%,4%
Brc1cccc(-c2nnco2)c1,20µM*,?,-3%
O=C(O)CSc1nc2ccccc2[nH]1,-7%,-2%,-3%[7.66 µM]
O=C(c1sc2cc(F)ccc2c1Cl)N1CCN(c2ccccc2)CC1,27%,?,0%
Nc1ccc(C(=O)C[C@H](N)C(=O)O)cc1O,·,·,-8%[7.66 µM]
CC(Oc1ccccc1)C(=O)Nc1ccc(C(N)=O)cc1 (stereo not given),1%,-5%,-5%
COc1cc(C2NC(=S)NC(c3ccccc3)=C2C(C)=O)cc(Cl)c1OCC(=O)O (stereo not given),-2%,-5%,1%
Cc1cc(C(=O)NC2CCCc3c2cnn3-c2cccc(C)c2C)n(C)n1 (stereo not given),?,2.2µM*,·
Cc1ccc([C@@H]2[C@@H]3C(=O)N(C)C(=O)[C@@H]3[C@]3(Cc4ccccc4)C(=O)N(Cc4ccccn4)CC(=O)N23)o1,-2%,10%,·
CCc1noc(C)c1C(=O)Nc1nnc(C2CCCCC2)s1,11µM*,?,-3%
SMILES,RORg inh,Gal4-VP16 FLuc,Luc counter
COCC(C)NC(=O)C1CC(c2cccc(Br)c2)=NO1 (stereo not given),-17%,8%,-1%
Cc1nn2cc(-c3ccc(-c4ccccc4)cc3)nc2s1,?,?,7%
Cc1cc(C(=O)CSc2nnc(-c3ccc(Cl)cc3)n2C)c(C)n1CC1CCCO1 (stereo not given),19%,-1%,-2%
O=C(Nc1nc(-c2ccccc2)c(-c2ccccc2)o1)c1ccc(F)cc1,1.4µM*,2.8µM*,2%
CCc1nnc(N/N=C/c2cccs2)n1N,?,13µM*,0%
O=C(CSc1n[nH]c(=O)[nH]c1=O)NC1CCCCC1,1%,-4%,·
Cc1ccc(C(=O)N/N=C/c2ccc(N3CCOCC3)cc2)c(C)c1,-13%,-2%,-2%
S=C1NC[C@H](Cc2cccc3ccccc23)N1CC1CCCCC1,0.71µM*,5µM*,·
CCCc1noc2c1C(c1cc(Br)ccc1F)C(C#N)=C(N)N2 (stereo not given),15%,-15%,2%
COc1ccc(N(CC(=O)NCc2ccc(Cl)cc2)S(=O)(=O)c2ccccc2[N+](=O)[O-])c(OC)c1,5%,1%,-3%
CCN(CC)C(=O)C(=O)N/N=C/c1ccc(C(=O)O)cc1,-15%,-1%,-1%
CN(C)c1ccc(-c2nc(Nc3ccncc3)c3ccccc3n2)cc1,?,16µM*,-8%
COc1ccc(/C=N/Nc2cc(C)nc(NS(=O)(=O)c3ccc(C)cc3)n2)cc1,-29%,-7%,1%
CCOc1ccc(C(=O)Nc2ccc(N3CCN(C(C)=O)CC3)cc2)cc1[N+](=O)[O-],12%,0%,0%
CCOc1ccc(/C=N/NC(=O)C2CCCC2)c(OCC)c1,-29%,4%,·
COc1cc([N+](=O)[O-])cc(/C=N/NC(=O)c2cc(C)nc3ccccc23)c1O,5.6µM*,13µM*,·
Cn1nnc(NC(=O)c2ccc(C(C)(C)C)cc2)n1,?,-18%,-8%
CN(C)C(=S)c1ccccc1,-5%,9%,·
NC(=O)C1CCN(C2CC(=O)N(c3ccc(F)c(Cl)c3)C2=O)CC1 (stereo not given),14%,1%,8%
C#CCCCO/N=C1/C[C@@H](O)[C@@H](O)[C@@H]2[C@@H]3C(=O)N([C@@H](C)c4ccccc4)C(=O)[C@H]3CC[C@H]12,4%[10 µM],-7%[10 µM],·
CCOC(=O)C(C(C)=O)c1c(Br)c(O)c(O)c2c(C(=O)c3ccc(C)cc3)coc12 (stereo not given),13µM*,16µM*,-5%
Cc1ccc(-n2c(=S)[nH]c3c(oc4ccccc43)c2=O)cc1,90%,-5%,·
COc1ccccc1N1C(=O)Cc2ccccc2C1=O,-9%,8%,·
COc1ccc(C(C)NC(=S)NCc2ccc(F)cc2)cc1OC (stereo not given),13µM*,?,·
CC1CC(C)CN(C(=O)C2CCN(S(=O)(=O)c3ccc4c(c3)CC(C)N4C(=O)C3CC3)CC2)C1 (stereo not given),8%,1%,·
SMILES,RORg inh,Gal4-VP16 FLuc,Luc counter
CCCCCCC/C=C/C1=CC2(C)CC1(C)C(CCCCCCC)CC2=O (stereo not given),-9%[10 µM],-8%[10 µM],·
Cc1ccc(C)c(Oc2coc3cc(OCC(=O)Nc4ccccc4C(C)C)ccc3c2=O)c1,?,-9%,3%
Cc1ccc(SCC(=O)NC(=O)Nc2ccc3c(c2)OCCO3)c(C)c1,-1%,-4%,5%
O=C(Nc1ccc(N2CCN(C(=O)c3ccco3)CC2)cc1)c1ccco1,26%,-1%,-8%
C=CCn1c(-c2cccc(S(=O)(=O)N(CC)CC)c2)n[nH]c1=S,?,2%,5%
CC(C)(C)c1ccc(C(=O)NNC(=O)c2ccc(Cl)cc2)cc1,-16%,-8%,0%
CC(=O)N1CCN(CC(=O)Nc2c(Cl)cc(Cl)cc2Cl)CC1,-1%,-6%,3%
Cc1ccc(S(=O)(=O)N2CCN(c3ncnc4sccc34)CC2)cc1,?,5µM*,·
C=C(C(=O)OCC)C(=O)c1ccccc1,4%,-1%,1%
Cc1ccc(-c2cc(C(=O)Nc3nccs3)c3ccccc3n2)c(C)c1,4.5µM*,6.3µM*,0%
CCOC(=O)C1CCCN(C(c2ccccn2)c2c(C)[nH]c3ccccc23)C1 (stereo not given),13µM*,-5%,0%
CCCCc1ccc(NC(=S)N2CCCC(C)C2)cc1 (stereo not given),5µM*,?,2%
N#CCCn1c(=O)c(-c2cccs2)nc2cnc(N3CCNCC3)nc21,?,?,-2%
O=C(NN=C1CCCCCCC1)c1ccccn1,-32%,4%,·
Cc1cc(C)c(N(Cc2ccccc2)S(=O)(=O)c2ccc(OCCNC(=O)c3cc4ccccc4o3)cc2)c(C(=O)NO)c1,10µM*,?,·
c1ccc(Oc2cccc(NC3=NCCC3)c2)cc1,-1%[10 µM],0%,0%
Cn1cc(Cl)c(-c2n[nH]c(=S)n2C2CCCCC2)n1,6.3µM*,?,-3%
Cc1cc(OCC(=O)Nc2ccc(N3CCCC3)cc2)cc(C)c1Cl,0%,12%,16%
Cc1cc(=O)[nH]c(SCC(=O)NN(c2ccccc2)c2ccccc2)n1,24%,-12%,·

# Screening data deposited in PubChem BioAssay by National Center for Advancing Translational Sciences (NCATS).
